Bioassay records: PubChem, several laboratories
Hits are enriched below; roughly 3.6% of the tested compounds scored in any of these assays.
FAS-TE inh = FAS thioesterase (human) inhibition; recombinant FAS-TE, OMFH fluorogenic substrate, fluorescence endpoint; inhibition, % at 15 µM; 360,000 tested, 0.67% active;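 active = compounds whose normalised, plate-corrected inhibition of enzyme fluorescence in the single-dose primary screen is 50% or more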;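 also: 0% = DMSO with enzyme and 100% = substrate without enzyme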
Target sequence (P49327 whole entry, looked up): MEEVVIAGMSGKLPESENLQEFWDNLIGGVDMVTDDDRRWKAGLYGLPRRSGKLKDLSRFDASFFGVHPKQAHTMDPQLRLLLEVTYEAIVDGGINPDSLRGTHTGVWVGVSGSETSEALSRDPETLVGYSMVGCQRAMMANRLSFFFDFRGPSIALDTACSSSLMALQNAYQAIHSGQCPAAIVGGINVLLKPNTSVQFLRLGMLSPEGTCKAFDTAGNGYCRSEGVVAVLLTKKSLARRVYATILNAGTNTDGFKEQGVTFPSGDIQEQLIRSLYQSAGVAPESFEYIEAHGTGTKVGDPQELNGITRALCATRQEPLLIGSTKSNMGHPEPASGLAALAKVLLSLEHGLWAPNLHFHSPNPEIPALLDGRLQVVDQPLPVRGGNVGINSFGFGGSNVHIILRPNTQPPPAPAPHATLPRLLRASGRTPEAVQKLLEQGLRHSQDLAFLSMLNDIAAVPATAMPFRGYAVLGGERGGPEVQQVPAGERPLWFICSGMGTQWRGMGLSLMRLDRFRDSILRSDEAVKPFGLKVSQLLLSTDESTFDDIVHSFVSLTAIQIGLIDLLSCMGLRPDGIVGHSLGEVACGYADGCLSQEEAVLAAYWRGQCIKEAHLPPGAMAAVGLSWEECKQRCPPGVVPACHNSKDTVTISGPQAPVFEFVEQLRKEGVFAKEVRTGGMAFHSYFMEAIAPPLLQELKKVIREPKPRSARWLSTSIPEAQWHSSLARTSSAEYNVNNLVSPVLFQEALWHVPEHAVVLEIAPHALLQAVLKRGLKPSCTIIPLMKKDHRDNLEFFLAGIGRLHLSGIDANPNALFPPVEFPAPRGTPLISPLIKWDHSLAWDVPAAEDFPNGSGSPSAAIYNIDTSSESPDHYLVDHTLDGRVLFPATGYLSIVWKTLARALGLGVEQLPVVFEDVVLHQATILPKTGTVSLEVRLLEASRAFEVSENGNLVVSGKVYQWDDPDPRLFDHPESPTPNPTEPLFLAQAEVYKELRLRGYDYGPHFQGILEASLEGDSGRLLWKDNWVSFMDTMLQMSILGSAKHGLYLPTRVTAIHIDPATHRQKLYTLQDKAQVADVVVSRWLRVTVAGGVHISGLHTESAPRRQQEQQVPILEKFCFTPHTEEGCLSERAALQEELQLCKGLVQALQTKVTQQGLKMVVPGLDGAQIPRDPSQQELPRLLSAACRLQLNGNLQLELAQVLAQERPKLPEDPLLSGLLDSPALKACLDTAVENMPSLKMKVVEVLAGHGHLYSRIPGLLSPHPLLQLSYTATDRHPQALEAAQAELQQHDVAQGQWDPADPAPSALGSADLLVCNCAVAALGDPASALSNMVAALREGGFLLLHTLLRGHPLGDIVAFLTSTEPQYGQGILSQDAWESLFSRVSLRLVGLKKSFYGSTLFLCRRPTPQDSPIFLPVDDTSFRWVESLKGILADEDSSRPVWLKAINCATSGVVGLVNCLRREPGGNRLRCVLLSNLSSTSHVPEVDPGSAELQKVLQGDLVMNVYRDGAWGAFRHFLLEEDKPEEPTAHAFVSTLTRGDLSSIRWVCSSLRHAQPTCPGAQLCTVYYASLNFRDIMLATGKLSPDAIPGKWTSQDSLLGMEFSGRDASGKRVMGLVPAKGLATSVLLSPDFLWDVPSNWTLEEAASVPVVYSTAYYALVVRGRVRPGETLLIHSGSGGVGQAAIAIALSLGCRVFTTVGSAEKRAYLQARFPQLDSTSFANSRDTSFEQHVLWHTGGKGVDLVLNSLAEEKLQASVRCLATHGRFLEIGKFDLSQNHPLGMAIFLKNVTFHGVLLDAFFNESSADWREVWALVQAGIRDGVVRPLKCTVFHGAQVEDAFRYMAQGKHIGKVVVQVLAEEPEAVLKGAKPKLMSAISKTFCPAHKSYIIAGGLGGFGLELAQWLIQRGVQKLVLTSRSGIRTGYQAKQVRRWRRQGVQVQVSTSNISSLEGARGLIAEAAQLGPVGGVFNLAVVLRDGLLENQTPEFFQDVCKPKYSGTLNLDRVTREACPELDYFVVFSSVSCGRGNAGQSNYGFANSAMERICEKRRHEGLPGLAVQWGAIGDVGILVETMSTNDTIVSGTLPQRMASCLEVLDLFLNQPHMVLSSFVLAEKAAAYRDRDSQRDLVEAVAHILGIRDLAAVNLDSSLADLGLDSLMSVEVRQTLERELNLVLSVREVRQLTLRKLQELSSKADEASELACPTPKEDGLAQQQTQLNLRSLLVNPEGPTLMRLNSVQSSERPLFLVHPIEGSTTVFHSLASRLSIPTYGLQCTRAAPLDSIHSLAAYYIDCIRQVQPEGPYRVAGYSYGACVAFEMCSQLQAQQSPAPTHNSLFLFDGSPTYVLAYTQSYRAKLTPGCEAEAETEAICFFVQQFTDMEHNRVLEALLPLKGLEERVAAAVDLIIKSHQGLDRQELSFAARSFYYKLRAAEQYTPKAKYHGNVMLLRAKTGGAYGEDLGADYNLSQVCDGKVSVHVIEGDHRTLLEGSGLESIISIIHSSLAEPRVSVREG
Myeloid diff 2 = myeloid differentiation induction; ER-HoxA9 myeloid progenitors, lysozyme-GFP differentiation, flow cytometry; calls only at 10 µM; 360,000 tested, 1% active;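 active = normalized GFP-positive differentiation at or above the plate's own cutoff, the solvent-only control mean plus 3 SD; inconclusive = no clear call, values can overlap the other calls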;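 also: cells exposed to compound for four days before flow analysis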
CendR NRP1 mod = alters CendR peptide binding to human NRP-1. O14786. FAM-RPARPAR peptide binding to NRP-1, fluorescence polarization. inhibition, % at 25 µM. 360,000 tested, 0.85% active. AID 602438;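 active = inhibition or corrected inhibition above about 18%, plus a signal ratio from 0.5 to 1.5, limit read from the data, passing the limit was not always enough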
NadD block = NadD (S. aureus) enzyme inhibition | 360,000 tested, 0.78% active | purified NadD enzyme, colorimetric absorbance read-out | inhibition, % at 20 µM | AID 602399; in the data active = inhibition above about 26%
CRFR2-BP antag = CRF-BP/CRF-R2 complex antagonism; HEK293 CRF-R2/CRF-BP, CRF-induced calcium fluorescence; 350,000 tested, 0.59% active; inhibition, % at 11.8 µM;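 active = inhibition of the ligand-induced calcium signal above about 50% at the single tested concentration, limit read from the data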
FAS-TE inh conf = confirmation of human fatty acid synthase thioesterase inhibitors; shares compounds with FAS-TE inh; recombinant FAS-TE, OMFH fluorogenic substrate, fluorescence; inhibition, % at 15 µM; 2,300 tested, 45% active; AID 624325;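 active = compounds inhibiting the enzyme by at least 50% at 15 µM in any one of the replicates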;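 also: 0% = enzyme with DMSO only and 100% = wells lacking enzyme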
* hit, by the source's call; i = inactive; ? = inconclusive; nt = no result shown.

SMILES	FAS-TE inh	Myeloid diff 2	CendR NRP1 mod	NadD block	CRFR2-BP antag	FAS-TE inh conf
CC1(C)CC2CC(C)(CN2S(=O)(=O)c2ccc(C(=O)Nc3ccc(S(=O)(=O)N4CCOCC4)cc3)cc2)C1 (stereo not drawn)	58*	i	-5	21	-6	25
CCCCn1c(N)c(N(CCC(C)C)C(=O)CC2CCCCC2)c(=O)[nH]c1=O	-2	i	-5	1	8	nt
COc1ccc(NC(=O)NNC(=O)c2ccc3ccccc3c2)cc1OC	-3	i	-11	-4	6	nt
COCCCN(Cc1cc(OC)c(OC)c(OC)c1)C(=S)Nc1cccc(Cl)c1	7	i	3	-2	3	nt
CCCCC[C@@H](C)N1C[C@H](COCc2ccccc2)Oc2cc(N3CC[C@H](N(C)C)C3)ccc2S1(=O)=O	17	i	8	2	nt	nt
O=C(COC(=O)c1cc([N+](=O)[O-])ccc1N1CCOCC1)Nc1ccc(Cl)cc1	81*	i	-6	-11	-4	49*
COc1ccc([C@H]2C[C@@H](n3cc(-c4ccc(F)cc4)nn3)[C@H](O)CN2C(=O)C2CCCCC2)cc1	-5	i	0	-5	-8	nt
O=C(/C=C/c1cccs1)N1CCC2(CC1)Oc1ccc(F)cc1C(=O)C21CC(c2ccccc2)=NO1 (stereo not drawn)	25	i	2	7	-4	nt
O=C(CCNc1ccc(Br)cc1)c1cccc([N+](=O)[O-])c1	64*	i	-2	-3	-17	53*
O=C(NCCCn1cccn1)c1cc(COc2ccccc2)on1	1	i	2	0	14	nt
CCN1CCN(CCCNC(=O)CCC(=O)N2CCOc3ccccc32)CC1	-6	i	-2	2	-44	nt
O=Cc1s/c(=N\S(=O)(=O)c2ccccc2)n(CCCCl)c1Cl	76*	?	-23	-3	28	83*
CC(Sc1ccc([N+](=O)[O-])cn1)C(=O)Nc1nccs1 (stereo not drawn)	16	nt	-3	3	-15	nt
Cc1c(Cl)c(=O)oc2cc(OCC(=O)N3CCCC(C)C3)ccc12 (stereo not drawn)	64*	i	-10	-1	17	63*
COc1ccc(C(=O)Nc2ccc(NC(=O)c3ccco3)cc2)cc1	-5	i	2	-5	5	nt
O=C(COc1ccc(Cl)cc1)Nc1ccc(C(=O)O)cc1NC(=O)COc1ccc(Cl)cc1	51*	i	-3	7	-13	66*
CSc1cccc(NC(=O)CNC(=O)c2ccc3c(c2)OCO3)c1	-2	i	-7	-2	-12	nt
COCCN(CCOC)Cc1cc(=O)oc2cc(C)cc(C)c12	-2	i	10	-8	nt	nt
Cc1ccc(S(=O)(=O)N2CCN(c3ncnc4scc(-c5ccccc5)c34)CC2)cc1	52*	i	9	14	-103	15
O=[N+]([O-])c1ccc(Cl)c(/C=N/Nc2nc(N3CCOCC3)nc(N3CCOCC3)n2)c1	51*	i	4	-4	15	5
N#Cc1c(-c2cccs2)nc(SCc2ccc(Cl)cc2)[nH]c1=O	66*	i	-58	16	55*	79*
CC1CCN(C(=O)c2ccc3c(Cl)c4c(nc3c2)CCCC4)CC1	71*	i	-3	-2	-23	78*
C[n+]1cccc(NC(=O)c2ccccc2)c1	-11	i	0	8	nt	nt
O=C(CC1C[C@H](C(=O)N2CCCCC2)[C@@]2(CCc3ccccc3)c3[nH]c4ccccc4c3CCN2C1=O)NCc1cccc(C(F)(F)F)c1 (stereo partly drawn)	54*	i	-4	24	0	29
N#Cc1cc2nc(O)c(O)nc2cc1[N+](=O)[O-]	52*	i	-11	2	-1	56*
SMILES	FAS-TE inh	Myeloid diff 2	CendR NRP1 mod	NadD block	CRFR2-BP antag	FAS-TE inh conf
Cc1nn(S(=O)(=O)c2ccccc2)c(C)c1Sc1ccc([N+](=O)[O-])cc1	26	i	-6	-3	-6	nt
CC(C)C[C@@]12C(=O)N(c3ccc(Br)cc3)C(=O)N1[C@H](c1ccc(Br)cc1)[C@@H]1C(=O)N(C(C)(C)C)C(=O)[C@@H]12	75*	i	0	13	-14	39*
COc1cc(/C=C/C(=O)OCC(=O)N2CCCC2)cc(OC)c1OC	-6	i	-7	4	11	nt
CCCCNS(=O)(=O)c1ccc(NC(=O)Cc2ccccc2[N+](=O)[O-])cc1	4	i	12	-11	-20	nt
CN(C(=O)COC(=O)c1c2c(nc3ccccc13)/C(=C/c1cccc([N+](=O)[O-])c1)CCC2)C1CCS(=O)(=O)C1 (stereo not drawn)	67*	i	-8	6	-5	14
CCOC(=O)C1=CCN(S(=O)(=O)c2ccccc2F)C1c1ccc(F)cc1 (stereo not drawn)	14	i	-7	-8	nt	nt
Cc1ccc(C)c(CN2C(=O)c3ccccc3S(=O)c3ccc(C(=O)N4CCN(c5ccccn5)CC4)cc32)c1 (stereo not drawn)	72*	i	0	10	-7	38
Cc1ccc(N2C(=O)[C@@H]3[C@H](C2=O)C2c4ccccc4C=NN2[C@@H]3C(=O)c2ccc(Cl)cc2)cc1 (stereo partly drawn)	82*	i	1	12	-13	0
CCOC(=O)[C@]12CCCC=C1N(Cc1ccco1)C(=O)[C@H](CC(=O)N1CCCCC1)C2	-6	i	0	7	nt	nt
Cc1nc2ccc([N+](=O)[O-])cc2c(=O)n1Cc1ccc(Cl)cc1	83*	i	9	3	22	85*
O=C(Cn1cnc2ccccc21)Nc1cccc(S(=O)(=O)N2CCCC2)c1	-4	i	-1	-1	-6	nt
C/C(=N\Nc1ccc(C(=O)O)cc1)c1ccc2c(c1)Nc1ccccc1S2	71*	i	-34	9	-4	61*
Cc1cccc(C)c1-n1nnnc1C1(C)CCC(=O)N1CCCN1CCOCC1 (stereo not drawn)	-10	i	-4	7	nt	nt
CCOC(=O)[C@]12Cc3c(cc(OC)c(OC)c3OC)[C@H]1N(C1CCCCC1)C(=O)c1cc(OC)ccc12	50*	i	-1	4	nt	38
Oc1ccccc1C1=NC(c2ccccc2)NC(c2ccccc2)C1 (stereo not drawn)	15	i	1	-6	2	nt
Cc1cc2c(cc1C)CN(c1ccccc1)C2	2	i	-12	1	30	nt
